The text below walks through data of PubChem BioAssay (EPA / NIEHS).

Inconclusive results are not listed. Activity calls are given as the source filed them. How the source made its calls: active means hit-call score of the fitted dose curve at least 0.9, where 1 is the maximum; inconclusive means response in the unintended direction; inactive means score below 0.9.

Test [1] in a line: Tanguay_ZF_120hpf_NC_legacy: (Legacy) Oregon State University Tanguay Lab 120 Hour Post-fertilization zebrafish Assay for Notochord and Tail Malformation (AID 2283656). In short, it runs like this: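 Binary scoring of notochord distortion by brightfield microscopy; embryos dying were not scored. Wild-type Tropical 5D embryos, chorion removed, exposed singly and statically from 6 to 120 hpf, 28C, sealed, 0.64% DMSO.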

Read-out in test [2]: Broad substrate specificity ATP-binding cassette transporter ABCG2 (Homo sapiens) (UniProt Q9UNQ0)
Put plainly: CLD_ABCG2_6hr: CellzDirect (CLD) Gene Expression Assay for ABC Transporter (ABCG2) at 6 hours (AID 2283660). In short, it runs like this: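 ABCG2 mRNA induction measured by qNPA chemiluminescence in human primary hepatocyte cultures, 6 h post-dose. Chemicals tested at several concentrations against a 0.2% DMSO vehicle; positive-direction fit relative to DMSO.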

Read-out in test [3]: alkyl and aryl transferase (GSTA2), GSTA2 (gene 2939)
Put plainly: CLD_GSTA2_6hr: CellzDirect (CLD) Gene Expression Assay for alkyl and aryl transferase (GSTA2) at 6 hours (AID 2283666). The essentials: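 GSTA2 transcript induction at 6 h, quantified by nuclease protection (qNPA) with chemiluminescent detection, in human liver primary hepatocytes exposed to several compound concentrations with 0.2% DMSO as baseline; phase-contrast morphology annotated apparent cytotoxicity.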

Test [4] is described as follows: Tanguay_ZF_120hpf_TR_legacy: (Legacy) Oregon State University Tanguay Lab 120 Hour Post-fertilization zebrafish Assay for Touch Response (AID 2283667). In short, it runs like this: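 Readout is presence or absence of touch response in 120 hpf zebrafish larvae, assessed by brightfield observation after continuous static exposure at 28C. Final vehicle was 0.64% (vol/vol) DMSO.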

Read-out in test [5]: organic anion transporter (SLCO1B1), SLCO1B1 (gene 10599)
Kind of test: CLD_SLCO1B1_6hr: CellzDirect (CLD) Gene Expression Assay for organic anion transporter (SLCO1B1) at 6 hours (AID 2283668).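 Further: active means mRNA induction above DMSO baseline.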 In short, it runs like this: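 SLCO1B1 mRNA induction measured 6 h after dosing by quantitative nuclease protection with chemiluminescent read-out, in human primary hepatocyte cultures given chemicals at several concentrations (vehicle 0.2% DMSO). Increase over DMSO baseline fitted; morphology-based cytotoxicity annotated yes/no.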

Read-out in test [6]: glucuronosyltransferase (UGT1A1), UGT1A1 (gene 54658)
Put plainly: CLD_UGT1A1_6hr: CellzDirect (CLD) Gene Expression Assay for glucuronosyltransferase (UGT1A1) at 6 hours (AID 2283672). In short, it runs like this: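 UGT1A1 mRNA induction, read by quantitative nuclease protection assay, 6 h after dosing primary human hepatocytes (two donors, 0.2% DMSO vehicle). Gain of signal fitted relative to vehicle.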

Read-out in test [7]: ABC Transporter (ABCB1), ABCB1 (gene 5243)
Kind of test: CLD_ABCB1_6hr: CellzDirect (CLD) Gene Expression Assay for ABC Transporter (ABCB1) at 6 hours (AID 2283659).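 Further: hits raise ABCB1 transcript above the DMSO vehicle baseline.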 In short, it runs like this:
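ABCB1 transcript measured by quantitative nuclease protection assay, chemiluminescent read-out, 6 h after dosing human hepatocyte cultures (0.2% DMSO vehicle, daily redosing). Activity fitted as increase over DMSO baseline; cytotoxicity flagged by phase-contrast morphology.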

Read-out in test [8]: sulfotransferase (SULT2A), SULT2A1 (gene 6822)
Put plainly: CLD_SULT2A_6hr: CellzDirect (CLD) Gene Expression Assay for sulfotransferase (SULT2A) at 6 hours (AID 2283669).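 Further: hits raise transcript level above the DMSO vehicle baseline.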 In short, it runs like this:
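Measured 6 h after dosing, SULT2A1 mRNA in human hepatocyte lysates was quantified by S1 nuclease protection with chemiluminescent detection. Increases fitted against 0.2% DMSO vehicle baseline; phase-contrast cytotoxicity recorded yes/no.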

The nature of test [9]: CLD_ACTIN_24hr: CellzDirect (CLD) Gene Expression Assay for Baseline Control (Actin) at 24 hours (AID 2283670). The essentials: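 This 24 h qNPA (S1 nuclease protection, chemiluminescence) actin transcript readout in cultured human liver primary cells serves as baseline control. Signal is fitted upward relative to 0.2% DMSO; chemicals tested at multiple concentrations across two donor preparations.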

Read-out in test [10]: ABC Transporter (ABCB11), ABCB11 (gene 8647)
Put plainly: CLD_ABCB11_6hr: CellzDirect (CLD) Gene Expression Assay for ABC Transporter (ABCB11) at 6 hours (AID 2283675).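 Further: hits raise ABCB11 mRNA level so AC50 marks induction.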 The essentials:
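Read-out was ABCB11 mRNA gain of signal by quantitative nuclease protection assay, relative to 0.2% DMSO vehicle, 6 h post-dose. Cells were primary human hepatocytes from two donors, treated across multiple concentrations; phase-contrast cytotoxicity noted yes/no.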

Read-out in test [11]: Cytochrome P450 2B6 (Homo sapiens) (UniProt P20813)
Kind of test: CLD_CYP2B6_6hr: CellzDirect (CLD) Gene Expression Assay for xenobiotic metabolism (CYP2B6) at 6 hours (AID 2283677).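 Further: actives raise CYP2B6 transcript above DMSO baseline so AC50 marks an inducer.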 The essentials:
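CYP2B6 transcript levels, read by chemiluminescent qNPA, were fitted for increase versus DMSO baseline; cultured human liver hepatocytes from two donor preparations were harvested 6 h after exposure to test chemicals at multiple concentrations.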

The test system of test [12] is Thyroperoxidase (TPO), gene 54314. Kind of test: CCTE_Simmons_AUR_rTPO: CCTE's Amplex UltraRed Assay for Thyroperoxidase (TPO) Inhibition, Simmons Lab (AID 2283662).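 On AC50: potency for loss of signal meaning inhibition of peroxidase activity.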 In short, it runs like this: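 Rat thyroid microsomes (5 ug protein) with 25 uM Amplex UltraRed and 300 uM H2O2 in 200 mM phosphate buffer, 30 min at 37C in dark; fluorescence 544/590 nm. Eight concentrations, 5 nM–87.5 uM final, 0.5% DMSO, triplicate biological replicates.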

Read-out in test [13]: xenobiotic metabolism (CYP1A2), CYP1A2 (gene 1544)
Kind of test: CLD_CYP1A2_6hr: CellzDirect (CLD) Gene Expression Assay for xenobiotic metabolism (CYP1A2) at 6 hours (AID 2283663).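 On AC50: potency is for induction meaning a rise in mRNA above DMSO.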 In short, it runs like this: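 mRNA levels quantified by quantitative nuclease protection assay with chemiluminescence, 6 h after dosing human primary hepatocyte cultures (two donors) across several concentrations, vehicle 0.2% DMSO. Induction fitted upward versus DMSO; phase-contrast cytotoxicity annotated.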

Test [14] is described as follows: CCTE_Simmons_CellTiterGLO_HEK293T: Viability Assessment in CCTE's Assays for Thyroperoxidase (TPO) Inhibition, Simmons Lab (AID 2283665).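 On AC50: cells exposed to compound for 24 h before readout; actives reduce ATP signal below DMSO vehicle meaning cytotoxicity.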 In short, it runs like this:
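Cells were seeded overnight, then exposed to an eight-point series up to 87.5 uM final for 24 hours. CellTiter-Glo reagent was added and luminescence read after 20 min, giving ATP-based viability versus DMSO.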
(ATP-based viability assays read luminescence as a measure of living cells.)

Read-out in test [15]: xenobiotic metabolism (CYP1A1), CYP1A1 (gene 1543)
Kind of test: CLD_CYP1A1_24hr: CellzDirect (CLD) Gene Expression Assay for xenobiotic metabolism (CYP1A1) at 24 hours (AID 2283673). In short, it runs like this: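 Transcript levels were read at 24 h by qNPA chemiluminescence in human liver primary cells. Cells got daily fresh dosing at multiple concentrations (vehicle 0.2% DMSO). Induction fitted upward against DMSO; phase-contrast cytotoxicity annotated.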

Test [16] in a line: CLD_ACTIN_6hr: CellzDirect (CLD) Gene Expression Assay for Baseline Control (Actin) at 6 hours (AID 2283676).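 Further: active means increased actin mRNA relative to DMSO vehicle.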 The essentials:
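Baseline actin transcript level measured by qNPA (S1 nuclease protection, chemiluminescence) in human hepatocyte cultures 6 h after chemical exposure; 0.2% DMSO vehicle as reference, cytotoxicity noted from morphology.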

Read-out in test [17]: xenobiotic metabolism (CYP1A1), CYP1A1 (gene 1543)
Kind of test: CLD_CYP1A1_6hr: CellzDirect (CLD) Gene Expression Assay for xenobiotic metabolism (CYP1A1) at 6 hours (AID 2283661).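 Further: potency for transcript induction above DMSO vehicle baseline.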 In short, it runs like this: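 Read-out 6 h post-dose: qNPA chemiluminescent quantitation of transcript induction against 0.2% DMSO. Cells were cultured primary human hepatocytes from two separate donor preparations; phase-contrast morphology annotated apparent cytotoxicity.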

Chain of Broad substrate specificity ATP-binding cassette transporter ABCG2 (Homo sapiens) (Q9UNQ0 whole entry, looked up): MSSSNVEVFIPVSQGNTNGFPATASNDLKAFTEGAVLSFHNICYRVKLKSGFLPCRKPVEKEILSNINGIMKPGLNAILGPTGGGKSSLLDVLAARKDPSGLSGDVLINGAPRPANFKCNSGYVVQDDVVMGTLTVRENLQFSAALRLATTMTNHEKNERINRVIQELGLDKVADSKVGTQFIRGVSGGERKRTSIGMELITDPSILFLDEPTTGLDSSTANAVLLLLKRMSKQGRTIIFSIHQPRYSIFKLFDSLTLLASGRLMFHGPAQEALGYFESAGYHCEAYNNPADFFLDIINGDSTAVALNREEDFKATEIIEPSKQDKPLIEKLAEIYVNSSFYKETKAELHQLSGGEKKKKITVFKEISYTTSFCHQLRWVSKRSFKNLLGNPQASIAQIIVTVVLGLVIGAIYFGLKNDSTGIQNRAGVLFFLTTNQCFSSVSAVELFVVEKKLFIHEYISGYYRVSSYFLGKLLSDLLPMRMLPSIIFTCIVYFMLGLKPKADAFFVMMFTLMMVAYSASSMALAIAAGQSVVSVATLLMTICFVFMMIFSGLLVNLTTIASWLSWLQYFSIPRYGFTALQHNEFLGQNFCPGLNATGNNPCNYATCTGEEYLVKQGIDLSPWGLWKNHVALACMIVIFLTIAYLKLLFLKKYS

Consider `CCCOc1nn(C(=O)NS(=O)(=O)c2ccccc2C(=O)OC)c(=O)n1C`, for which the compound was called inactive in test [1], in [2], in test [3], in [4], in [5] and in test [6].

For `Nc1nc(N)nc(NC2CC2)n1`, the result in [7], in [4], in test [8], in test [9], in test [6] and in test [10] was inactive. In addition, in test [11], the result was inactive.

In general, AC50 refers to the concentration at which the activity in the assay is half-maximal. Consider `CCOP(=S)(OCC)OC(Cl)C(Cl)(Cl)Cl` (stereo not drawn), for which the compound was classed as inactive in test [1], in [13], in [5], in test [8], in [6] and in [10]. Also, the AC50 was 3.97 µM (active) in [12] and 64.7 µM (active) in test [14].

With `CC(C1CC1)C(O)(Cn1cncn1)c1ccc(Cl)cc1` (stereo not drawn), the compound was classed as inactive in [1], in test [2], in [4], in [8], in test [6] and in test [10]. The AC50 in test [11] was 1.28 µM (active).

For the compound `CNc1cnn(-c2cccc(C(F)(F)F)c2)c(=O)c1Cl`, the call in test [7], in test [2], in [3], in test [4], in test [8] and in [6] was inactive. For the same compound, in test [10], the call was inactive.

As for `CCc1cnc(C2=NC(C)(C(C)C)C(=O)N2)c(C(=O)O)c1` (stereo not drawn), the compound was called inactive in [1], in [3], in [4], in [5], in test [9] and in [6]. In test [10], the call was inactive.

Regarding `CCNc1nc(Cl)nc(NC(C)(C)C#N)n1`, the compound was called inactive in [1], in test [4], in test [6] and in test [10]. Further, in [11], the AC50 is 3.62 µM (active).

For the compound `CC(Oc1cccc(Cl)c1)C(=O)O` (stereo not drawn), the compound was classed as inactive in test [1], in test [2], in test [3], in [4], in [9] and in [6]. Besides, the result in test [15], in test [10] and in test [16] was inactive.

Take `CCOP(=O)(NC(C)C)Oc1ccc(SC)c(C)c1` (stereo not drawn): the outcome in test [1], in test [12], in [3], in test [4], in [5] and in [6] was inactive. Also, the results for the AC50 in [17] and in test [13] were 2.72 µM (active) and 4.22 µM (active), respectively.

Consider `C[Si](Cn1cncn1)(c1ccc(F)cc1)c1ccc(F)cc1`, for which the result in test [2], in test [13], in test [5], in test [8], in test [9] and in test [6] was inactive. In [10], the compound was classed as inactive. Also, the AC50 in test [15] was 2.21 µM (active).

Turning to `CCCCSP(=O)(SCCCC)SCCCC`, the outcome in [7], in [2], in test [4], in [8], in [6] and in test [10] was inactive. Further, the AC50 in test [11] was 1.9 µM (active).

As for `Cc1nn(-c2cc(NS(C)(=O)=O)c(Cl)cc2Cl)c(=O)n1C(F)F`, the result in test [2], in [3], in test [4], in test [5], in [8] and in test [9] was inactive. The outcome in test [6] was inactive. Further, in test [11], the concentration at half-maximal activity (AC50) is 4.25 µM (active).

On to `C#CCC1=C(C)C(OC(=O)C2C(C=C(C)C)C2(C)C)CC1=O` (stereo not drawn), for which the compound was called inactive in test [2], in test [3], in test [4], in test [5], in test [8] and in test [6]. Moreover, the result in test [10] was inactive. Further, the AC50 in test [12] is 40.2 µM (active); in test [15], 20 µM (active).

`CSC1=N[C@@](C)(c2ccccc2)C(=O)N1Nc1ccccc1`: the result in [1], in [13], in test [14], in test [3], in [4] and in test [8] was inactive. In addition, the compound was classed as inactive in test [9], in [6] and in [16]. Also, the AC50 in test [12] was 25.7 µM (active).

Take `COc1ccc(C(=CC(=O)N2CCOCC2)c2ccc(Cl)cc2)cc1OC`: the outcome in test [7], in test [2], in [3], in [5] and in test [6] was inactive. Besides, the AC50 in [4] was 42.4 µM (active); in test [11], 4.1 µM (active).

For the compound `COc1cccc(C(=O)NN(C(=O)c2cc(C)cc(C)c2)C(C)(C)C)c1C`, the result in test [1], in [2], in test [3], in test [4], in [8] and in test [9] was inactive. The result in test [6] and in test [10] was inactive. Moreover, the AC50 was 36.4 µM (active) in test [15] and 1.29 µM (active) in test [11].

As for `C=C(C)[C@H]1Cc2c(ccc3c2O[C@@H]2COc4cc(OC)c(OC)cc4[C@@H]2C3=O)O1`, the call in test [1], in [14], in test [3], in test [4], in [5] and in test [8] was inactive. Besides, the outcome in test [6] and in test [10] was inactive. Besides, the half-maximal activity concentration (AC50) in test [12] is 26.5 µM (active).

As to `COc1cc(OC)nc(Sc2cccc(Cl)c2C(=O)O)n1`, the outcome in test [1], in test [2], in test [3], in [4], in [6] and in [10] was inactive.

Take `Cc1ccn2nc(S(=O)(=O)Nc3c(F)cccc3F)nc2n1`: the compound was called inactive in test [1], in test [2], in test [4], in test [5], in test [8] and in test [9]. Further, the call in [6] and in test [11] was inactive.

For the compound `CC(C)[C@H](C(=O)O[C@H](C#N)c1cccc(Oc2ccccc2)c1)c1ccc(Cl)cc1`, the compound was classed as inactive in test [1], in test [2], in [3], in [8], in test [6] and in [10]. Moreover, in test [4], the AC50 is 5.43 µM (active).
